“And” between values parts separate entries of the source, which are not always exact repeats. Equal values may be shown once. Compounds without any hit were thinned out: in the full panel of roughly 83,000, 20% have a hit.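 Activity criterion: percent growth below 10, measured after cells in 96-well plates were exposed to a single compound concentration for 48 hours.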 Unmarked numbers belong to inactive results. The source made the active and inactive calls.

The subject of this assay is MDA-MB-468 breast. The experiment in a line: NCI-60 one-dose screen, 48 h (100 = growth as untreated, 0 = no growth, -100 = all killed). The note with it: 10 µM unless noted.
For the compound `COc1ccc(-c2n[nH]nc2-c2cc3ccccc3s2)cc1O`, the growth was 40.8%.

Turning to `Nc1ncnc2nc(Br)[nH]c12`, the growth is 102%.

`COc1ccc(/C=C2\CN(C(=O)C(Cl)Cl)C/C(=C\c3ccc(OC)cc3)C2=O)cc1`: the growth was -27.5% (active).

For `CCCCCCCCCCCCCCCC1=NCCN1`, the growth was -32.9% (active).

`COc1ccc(/C=C2\CCCC3=C2NC(C)=NC3c2ccc(OC)c(OC)c2)cc1OC` (stereo not given): the growth is -10.3% (active).

For the compound `CC1(C)CCC(S(=O)(=O)c2ccc3c(c2)/C(=N\O)c2cc(S(=O)(=O)N4CCC(O)(c5cccc(C(F)(F)F)c5)CC4)ccc2-3)CC1`, the growth was -78.4% (active).

With `Cn1ncc2c(Nc3ccccc3Cl)nc(Cl)nc21`, the growth is 97.1%.

Turning to `O=C(Nc1ccc(Oc2cccc(F)c2)c(Cl)c1)c1cccnc1`, the growth was -9.22% (active).

With `C=C1CC2(OC1=O)C(=O)N(C)c1ccc(I)cc12` (stereo not given), the growth is -79.2% (active).

Take `CCCC(=O)NC(c1cccnc1)c1cc(C)c2cccnc2c1O` (stereo not given): the growth was 19.8%.

As for `OCCN1CCN(CC/C=C2\c3ccccc3Sc3ccc(Cl)cc32)CC1`, the growth is -97.1% (active).

Turning to `CNC(=O)c1cnc(C)nc1-c1cc(C(C)(C)C)c(O)c(C(C)(C)C)c1`, the growth was 97.4%.

Take `CCCCCC(=C/c1ccccc1)/C=N/N=C(N)N`: the growth is -87.4% (active).

`Fc1ccc2c(c1)c(-c1nc(-c3c[nH]c4ncccc34)cs1)cn2CCCN1CCCCC1`: the growth was 76.6%.

Consider `COc1ccc(/C=C/c2ccc3ccccc3n2)c(OC)c1`, for which the growth is 18.3%.

For `COc1ccc(C2=NN(C=O)C(c3ccc(OS(=O)(=O)c4ccc(C)cc4)c(OC)c3)C2)cc1` (stereo not given), the growth is 18.1%.

In the case of `CC1(CO)CCCC12OCCO2` (stereo not given), the growth was 102%.

With `COc1cc(OC)c(C(=O)/C=C/c2cccc(OC(C)=O)c2)cc1CC=C(C)C`, the growth was 58.3%.

For the compound `Cn1c(N2NC(=O)C(N=Nc3ccc(S(N)(=O)=O)cc3)C2=O)nc(-c2ccco2)c(C#N)c1=O` (stereo not given), the growth is -17.9% (active).

Take `COc1cc(/C=C2\C(=O)Nc3ccc(Br)cc32)cc(OC)c1OC`: the growth is 16.9%.

On to `O=C(/C=C/c1ccccc1)c1cccc(O)c1`, for which the growth was 111% and 90.2%.

Regarding `NCC(=O)CCC(=O)O`, the growth was 100%.

With `COc1cc(/C=C2\CN(C)C/C(=C\c3cc(CN4CCOCC4)c(O)c(OC)c3)C2=O)cc(CN2CCOCC2)c1O`, the growth is 38.8%.

Take `O=S(=O)(NCCNc1nccc(-c2c(-c3ccc(O)cc3)nc3sccn23)n1)c1cccc2ccccc12`: the growth is 94.6%.

For the compound `Cc1nn2c(-c3nc4cc(Cl)c(Cl)cc4[nH]3)c(-c3ccc(F)cc3)nc2s1`, the growth is 8.3% (active).

As to `CN1CCN(C(=O)OCCOCCOC(=O)N2CCN(C)CC2)CC1`, the growth was 107%.

Consider `O=C(/C=C/c1ccc(Cl)cc1)c1ccc(NC(=O)N2CCN(c3cc4c(cc3F)c(=O)c(C(=O)O)cn4C3CC3)CC2)cc1`, for which the growth is 96.6%.

For `CC1Cc2c(Cl)ncnc2N(C)c2ccc(F)cc21` (stereo not given), the growth is 64.5%.

With `COc1ccc(C(=O)N/N=C/c2ccc(O)cc2O)cc1Nc1ccnc(C(F)(F)F)c1`, the growth is 29.2%.

Take `CCc1cc(Cl)c(OC)c(C(=O)NCC2CCCN2CC)c1O` (stereo not given): the growth was 77.1%.

For `COc1cc(CCn2nnc3c(Nc4ccc(N5CCOCC5)cc4)ncnc32)cc(OC)c1`, the growth is 80.6%.

On to `COc1cc(-c2nn3c(/C=C4/C(=O)Nc5ccccc54)c(-c4ccc(C)cc4)nc3s2)cc(OC)c1OC`, for which the growth was 41%.

On to `NC[C@@H]1CCN(c2cc3c(cc2F)c(=O)n(N)c(=O)n3Cc2ccc(-c3ccccc3)cc2)C1`, for which the growth is 72.6%.

Consider `CC(=O)Cc1nsc(NC(=O)c2ccoc2COc2ccccc2)n1`, for which the growth is 124%.

On to `COc1ccccc1/C=N/NC1=NC2C(N1)N(C)C(=O)N2C` (stereo not given), for which the growth is 106%.

`Cc1cc(Cl)nc(N2CCN(CCNc3ccnc4cc(Cl)ccc34)CC2)n1`: the growth was 4.38% (active).

In the case of `COC(=O)/C=C/c1cc(OC)c2c(c1)[C@@H](C(=O)OC)[C@H](c1ccc(OC)c(OC)c1)O2`, the growth was 50.9%.

With `O=C1C2=C(C(=O)c3c(O)ccc(O)c31)N(c1ccc(N3CCOCC3)nc1)Cc1ccccc1O2`, the growth was -60.8% (active).

As to `O=C1CC[C@@H](C(=O)N[C@H]2CSSC[C@@H](C(=O)NCCc3ccccc3)NC(=O)[C@H](Cc3ccccc3)NC(=O)[C@@H]3CCCN3C(=O)[C@@H]3CCCN3C2=O)N1`, the growth was 90.2%.

Regarding `Cc1ccc(S(=O)(=O)Nc2ccc(-c3cc(-c4cccc(F)c4)c(C#N)c(=O)[nH]3)cc2)cc1`, the growth was 67.9%.

Source of the values: PubChem BioAssay (NCI).
